High-throughput results from PubChem BioAssay.
Only some compounds are listed: those with a hit (about 3.4% of all), similar ones and a draw of the others.
HTT aggregate: reduces HttQ103-GFP aggregates in PC12 cells | hit rate 1.1% among 220,000 | AID 1688 | Potency, µM (top dose mostly 46.1 µM), for the others: at the top dose activity change, negative = inhibition, hits mostly inhibitors | PC12 HttQ103-GFP aggregates, Acumen cytometry, 40 h; note: potency is the fitted concentration of half-maximal effect; % is set by controls: 0 for no effect and ±100 for the full control effect; nearly all actives have a fitted effect of over 60% in size
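PC12/HTTQ103-GFP, ecdysone-inducible; teb 100 nM; cpd qHTS titration; GFP aggregates read on laser cytometer, Ex 488/Em 500-530 nm.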
IMPase Li cell: cell-permeable IMPase inhibitors with lithium potentiation | hit rate 0.35% among 210,000 | CHO-M1 cells, IP1 TR-FRET (IP-One), carbachol + lithium | Potency, µM (doses to about 59.4 µM), without a hit: at the highest dose activity, negative = IMPase inhibition, hits mostly inhibitors;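 note: IP1 builds up when IMPase is blocked and the TR-FRET signal falls; potency is the fitted concentration of half-maximal effect; plate controls were basal vehicle for no effect and high inhibitor control for full effect; nearly all actives have a fitted effect of over 50% in size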
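Concentration–response in CHO-M1 cells, lithium-potentiated; 30 min at 37C. IP1 detected by competitive TR-FRET after 10 min lysis at RT. Hill-fitted AC50.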
HTT cytoprotect: cytoprotection in Huntington HTT-Q103 PC12 cell model. PC12 HTT-Q103 induced, cytoprotection, ATP luminescence, 40 h. Potency, µM (doses to about 56.4 µM), for inactives: cytoprotection (ATP increase), hits mostly activators. hit rate 0.14% among 230,000; note: potency is the fitted concentration of half-maximal effect; % of control where 0% means no effect; nearly all actives have a fitted effect of over 45% in size
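Quantitative HTS on tebufenozide-induced (100 nM) PC12 cells expressing HTTQ103 exon 1–GFP; compounds tested as a concentration series; survival measured via cellular ATP.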
PNC inhibitor: inhibitors of perinucleolar compartment assembly; PC3M PTB-GFP, PNC prevalence imaging, 16 h; stronger effect = lower value; activity change (PNC), negative = inhibition, % at 10 µM; hit rate 3.1% among 140,000;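 active = readout at or below -70, meaning at least 70% loss of cells showing the perinucleolar compartment, a nuclear body marking cancer cells; inconclusive = readout between -30 and a set limit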;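 note: plate controls were DMSO wells for no effect and camptothecin positive control wells for full effect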
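Compounds are pinned in duplicate onto adhered PC3M cells stably expressing GFP-tagged PTB and incubated 16 h at 37 C. Cells are then fixed, nuclei stained with Hoechst, and PNC-positive cells counted.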
NPSR antagonist: neuropeptide S receptor (human) antagonism, cAMP; Q6W5P4; CHO-NPSR cells, cAMP TR-FRET, antagonist mode; Potency, µM (top dose mostly 38.3 µM), for inactives: at the highest dose activity change, negative = inhibition, actives largely listed as inhibitors; hit rate 1% among 220,000; AID 1461; note: potency is the fitted concentration of half-maximal effect; % is set by controls: 0 for no effect and ±100 for the full control effect; nearly all actives have a fitted effect of over 50% in size
IMPase cell inh: membrane-permeable compound that blocks inositol monophosphatase; inhibition (IP1 accumulation), % at 46.1 µM; 120,000 tested, under 10 active; CHO-M1 cells, IP1 accumulation, HTRF TR-FRET ratio; active = well fitted curve in the direction sought with a large enough effect in the signal ratio, not every such curve was filed as active; inconclusive = small, poorly fitted or top-dose-only effect, or a change in a side signal; inactive = no such curve, though single readings can be large or run the other way; the % refers to the signal ratio;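 note: cells stimulated with carbachol in lithium chloride buffer; plate controls were DMSO basal wells for no effect and reference inhibitor wells for full effect; higher means more IMPase inhibition seen as more IP1 and lower FRET ratio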
Target sequence (P97697 whole entry, looked up): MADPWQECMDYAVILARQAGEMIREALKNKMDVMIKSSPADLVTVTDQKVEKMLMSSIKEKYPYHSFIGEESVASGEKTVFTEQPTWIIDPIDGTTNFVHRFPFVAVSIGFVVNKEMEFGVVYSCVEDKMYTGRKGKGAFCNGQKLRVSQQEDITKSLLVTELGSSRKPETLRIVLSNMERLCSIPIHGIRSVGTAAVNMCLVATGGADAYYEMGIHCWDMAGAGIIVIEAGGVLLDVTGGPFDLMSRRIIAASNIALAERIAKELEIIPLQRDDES
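CHO-M1, 2000 cells/well, cultured 16–30 h; cpd up to 46 uM; carbachol (50 uM solution, stimulation buffer w/ 50 mM LiCl, pH 7.4), 30 min 37C; IP-One TR-FRET, 10 min RT; Ex 320/Em 665, 620; Hill-fit AC50.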
* hit, by the source's call; ? = inconclusive; / = no result shown; [ ] = another dose, or the depositor's remark. Unless noted, calls come from the whole dose curve; as a rule, active = well fitted curve in the direction sought with a large enough effect; inconclusive = small, poorly fitted or top-dose-only effect, or another doubt; inactive = no such curve, though single readings can be large; an effect the other way counts as inactive or inconclusive.

SMILES | HTT aggregate | IMPase Li cell | HTT cytoprotect | PNC inhibitor | NPSR antagonist | IMPase cell inh
Cc1ccc(OCC(O)Cn2c(N3CCOCC3)nc3c2c(=O)[nH]c(=O)n3C)cc1 (stereo not drawn) | 11% | / | -15% | -94* | -1%[46.1 µM] | 5
c1ccc2sc(Nc3nc4cc5c(cc4s3)OCO5)nc2c1 | -4% | -11% | / | -124* | -13% | /
CCOC(=O)C1CCCN(C(=O)Nc2ccccc2)C1 (stereo not drawn) | 0.63µM* | 2%[38.3 µM] | / | -9 | 6%[46.1 µM] | -5
COc1ccc(N(CC(=O)NCc2ccccc2OC)S(=O)(=O)c2ccccc2[N+](=O)[O-])c(OC)c1 | 5%[9.22 µM] | 21% | -4%[10 µM] | / | 31% | /
COc1ccccc1NS(=O)(=O)c1cccc(C(=O)N/N=C(\C)c2ccc3c(c2)OCCO3)c1 | -13% | 10% | 20%[0.074 µM] | 22 | -6% | /
CC(C)(C)c1ccc(-n2nc(C#N)c(Cl)cc2=O)cc1 | 5µM* | 5% | -192% | / | -55% | /
CC1CCC(C(=O)NC(C(=O)N2CCN(c3ccccn3)CC2)C(C)C)CC1 (stereo not drawn) | -2% | -7%[38.3 µM] | 9% | -114* | 3%[46.1 µM] | -8
Cc1ccc(NC(=O)c2ccccc2)cc1 | 10% | -14%[38.3 µM] | -59% | 68 | -6%[46.1 µM] | 5
COc1ccc2c(c1)O[C@H](c1ccc3c(c1)OCO3)[C@@H](OC(=O)Nc1ccc(C)c(Br)c1)C2=O | / | 12% | -4% | / | / | /
CC1CCN(S(=O)(=O)c2cn(CC(=O)Nc3ccc(F)c(Cl)c3)c(=O)c3ccccc23)CC1 | / | / | / | / | / | 3
Cc1cc(-c2ccccc2)nc(N/N=C/c2ccc([N+](=O)[O-])cc2)n1 | 0.028µM* | 10% | / | ? | -9% | /
CSc1nnc(NC(=O)CCc2ccccc2)s1 | -2% | 28µM* | -14% | 30 | -9%[46.1 µM] | -6
CCCc1nc(SCC(=O)Nc2nc3c(s2)CCCC3)c2ccccc2n1 | 7% | 13µM* | -13% | -3 | -10%[46.1 µM] | -11
CCOc1ccc(C(C)NC(=S)NC2CCCCC2)cc1 (stereo not drawn) | 0.56µM* | 6% | 9%[10 µM] | / | -22% | /
OC[C@H]1O[C@@H](n2cnc3c(N[C@H]4C[C@H]5CC[C@@H]4C5)ncnc32)[C@H](O)[C@@H]1O | / | -9% | -20% | / | / | /
O=c1c(-c2cc(F)cc(F)c2)nc2cnc(N3CCNCC3)nc2n1-c1ccccc1 | / | 4% | -6% | / | / | /
CCC1CCCCN1C(=O)CSc1nnc(-c2ccc(OC)c(OC)c2)o1 (stereo not drawn) | / | / | / | / | / | 7
COc1cc(OC)cc(-c2nc3ccccc3c(=O)n2OC(=O)c2ccc(Br)cc2)c1 | -26% | -5% | 28%[10 µM] | -116* | -30% | /
CCOC(=O)/C(=N\Nc1ccccc1)P(=O)(c1ccccc1)c1ccccc1 | -4%[9.22 µM] | / | 5%[10 µM] | / | 10µM* | /
CCOc1c2ccc(C(=O)NCc3cc(C(F)(F)F)cc(C(F)(F)F)c3)cc2nn1CCOC | -18% | -9%[38.3 µM] | -1% | 64 | -11%[46.1 µM] | 2
CCCCCOP(=O)(c1ccccc1)c1ccccc1 | -14% | 4% | -1%[10 µM] | -108* | 15% | /
COc1ccc(/C=C/C(=O)OCC(=O)NCC2CCCO2)cc1 (stereo not drawn) | 21% | 1% | / | -82* | 11% | /
O=C(NCc1ccc(F)cc1)c1cnn2ccccc12 | ? | -10%[38.3 µM] | -17% | -84* | -15%[46.1 µM] | 6
O=C(c1ccccc1)c1ccc(C(=O)O)c(C(=O)O)c1 | / | / | -7% | / | / | /
Cc1cc(NC(=O)COC(=O)COc2cccc3c2OC(C)(C)C3)no1 | -1% | -3%[38.3 µM] | -27% | -21 | -2%[46.1 µM] | -1
Cc1nn(-c2ccccc2)c2sc(C(=O)Nc3cccc(Br)c3)cc12 | / | / | / | / | / | 1
CC(C)(C)OC=O | / | 4% | 2% | / | / | /
CCN(CC)S(=O)(=O)c1ccc(NC(=O)CSc2nnc(-c3ccc(F)cc3)o2)cc1 | -18% | 23%[38.3 µM] | -16% | -107* | -11%[46.1 µM] | -3
CC(C)NC(=O)N1CC2(CCN(C(=O)c3ccco3)CC2)C1 | / | -5% | ? | / | / | /
